Screening data as filed in PubChem BioAssay.
APP 5'UTR act: activators of APP 5'UTR luciferase reporter, primary screen, SH-SY5Y cells | SH-SY5Y APP 5'UTR luciferase reporter, luminescence; zero percent = DMSO vehicle wells | activation, % at 2 µM | hit rate 1% among 190,000 | AID 1276, 2008;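 active = activation above a set limit, based on mean plus 3 SD of controls, cut at about 140% in these data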
STAT1 act: STAT1 signaling activators, primary screen, cell-based, HTS, luciferase reporter; AID 932, 2007; hit rate 2.6% among 200,000; NIH 3T3 STAT1-luciferase reporter, IFN-gamma, luminescence; 100% = IFN-gamma alone, no compound; activation (% of control), % at 5.5 µM;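 active = activation above the screen-wide mean activation plus 3 SD, cut at about 130% in these data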
Wee1 degr inh: Wee1 degradation inhibitors, primary screen, cell-based, HeLa, Wee1K328M-luciferase, luminescence; reporter increase, % at 5 µM; AID 1321, 2008; Wee1-like protein kinase (Homo sapiens), P30291; HeLa Luc-Wee1K328M stability; 100% = proteasome inhibitor MG132 effect; hit rate 1.2% among 220,000;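 active = activation above the mean of all tested compounds plus 3 SD, set per screening run, cut at about 8.8% in these data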;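 also: cells exposed to compound for 20 h before luminescence read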
Target sequence (P30291 whole entry K328M): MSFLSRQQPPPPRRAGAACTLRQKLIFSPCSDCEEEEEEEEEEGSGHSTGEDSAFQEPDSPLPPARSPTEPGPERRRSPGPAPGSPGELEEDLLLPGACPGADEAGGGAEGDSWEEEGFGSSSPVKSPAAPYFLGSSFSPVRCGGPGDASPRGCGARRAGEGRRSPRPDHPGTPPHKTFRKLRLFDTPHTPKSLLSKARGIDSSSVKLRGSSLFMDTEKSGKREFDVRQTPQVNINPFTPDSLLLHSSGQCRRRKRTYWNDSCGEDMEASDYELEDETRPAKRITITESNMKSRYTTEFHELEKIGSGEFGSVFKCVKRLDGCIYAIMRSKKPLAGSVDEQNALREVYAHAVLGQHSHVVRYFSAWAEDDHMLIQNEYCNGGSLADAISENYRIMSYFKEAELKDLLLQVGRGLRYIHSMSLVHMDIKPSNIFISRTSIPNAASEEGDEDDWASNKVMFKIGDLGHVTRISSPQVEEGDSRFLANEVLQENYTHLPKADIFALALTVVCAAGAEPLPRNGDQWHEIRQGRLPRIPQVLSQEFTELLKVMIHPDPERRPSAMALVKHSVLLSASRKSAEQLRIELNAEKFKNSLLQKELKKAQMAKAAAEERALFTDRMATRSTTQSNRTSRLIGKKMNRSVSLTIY
APP transl inh: inhibitors of APP translation via 5'UTR reporter, primary screen, APP 5'UTR luciferase, SH-SY5Y cells; hit rate 0.82% among 190,000; SH-SY5Y APP 5'UTR-luciferase reporter, luminescence; inhibition, % at 2 µM;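 active = inhibition above a set limit, derived from the sample mean plus 3 SD, cut at about 45% in these data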
NF-kB neuron act: activators of NF-kB expression in neurons, primary screen, cell-based, HTS. human neuronal cells, NF-kB reporter expression; active compounds read high. AID 1239, 2008. fold change at 12.5 µM. hit rate 1.6% among 190,000; in the data active = fold change above about 3.3
Hsp70 act: Hsp70 transcriptional activators, primary screen, cell-based, HeLa, Hsp70 promoter luciferase, luminescence, 10 µM; HeLa Hsp70 promoter luciferase reporter; scaled: vehicle 0, proteasome-inhibitor control 100%; activation, % at 10 µM; hit rate 0.04% among 200,000;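 active = activation above the mean across all tested compounds plus 3 SD, cutoff set per campaign, cut at about 5.5% in these data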
STAT1 activ conf: STAT1 signaling activators, confirmation, cell-based, HTS, luciferase reporter; shares compounds with STAT1 act; NIH 3T3 STAT1-luciferase reporter, IFN-gamma potentiation, luminescence; 100% = IFN-gamma EC80 alone, no compound; activation (% of control), % at 5.7 µM; hit rate 97% among 1,200; AID 1262, 2008;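 active = activation above a set limit carried over from the earlier primary STAT1 screen, cut at about 140% in these data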
NFkB act: NF-kB reporter activators, TNF-alpha stimulated, counter-screen for STAT1 activator project, cell-based, HEK293T, luciferase luminescence; hit rate 43% among 1,200; 100% = TNF-alpha with vehicle only; shares compounds with STAT1 act; activation (% of control), % at 5.7 µM; AID 1306, 2008;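 active = activation above the mean of solvent-only control wells plus 3 SD, set per campaign, cut at about 130% in these data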;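 also: TNF-alpha given at a submaximal dose yielding about 80% of full reporter signal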
STAT3 act STAT1c: STAT3 reporter activation by STAT1 hits, confirmation, counter-screen for STAT1 activator project, U3A cells, luciferase, luminescence. IL-6; cells lack STAT1; 100 = IL-6 alone, no compound effect. activation (% of control), % at 5.7 µM. hit rate 46% among 1,200. shares compounds with STAT1 act;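 active = activation above the solvent-only control well mean plus 3 SD, set per plate batch, cut at about 110% in these data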;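 also: higher means more STAT3 reporter activation so hits are non-selective activators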
Of the large screens only hits and unclear results are named; the others gave an inactive call (follow-up assays come after a bar, where shown). In the library only some 4.8% were active in any assay of this set; here they are far more common.

Cc1ccc(NC(=O)C2CCN(S(=O)(=O)c3ccc(F)cc3)CC2)cc1	none
COc1ccc(N=Cc2sc3ccccc3c2Cl)cc1	none
CCOc1ccccc1OCCn1ncc2ccc(OC)c(OC)c2c1=O	none
CCC/C=N/Nc1nc2ccccc2s1	STAT1 act 163.2, NF-kB neuron act 6.05 | STAT1 activ conf 224.7 | NFkB act 142.6 | STAT3 act STAT1c 127.4
COc1ccc(C(=O)/C=C/Sc2nc3ccccc3o2)cc1	none (no result: APP 5'UTR act, STAT1 act, APP transl inh, NF-kB neuron act, Hsp70 act)
CCOC(=O)CSc1nc2cc(C)ccc2cc1C#N	STAT1 act 153, NF-kB neuron act 7.1 | STAT1 activ conf 213 | NFkB act 139 | STAT3 act STAT1c inactive
C/C(=N\NC(=O)C1CCCN(S(=O)(=O)c2ccccc2)C1)c1ccncc1 (centres undefined)	none
CC(=O)c1cccc(NC(=S)NC(=O)C(C)C)c1	none
CCC(=O)Nc1ccc(C(=O)N/N=C/c2ccccc2[N+](=O)[O-])cc1	none
CCOC(=O)C1=C(C)NC(=O)NC1c1ccsc1 (centres undefined)	none
N/C(=N\OC(=O)COc1ccc(Br)cc1Cl)c1ccncc1	APP 5'UTR act 140, STAT1 act 178, NF-kB neuron act 4.4 | STAT1 activ conf 193 | NFkB act 144 | STAT3 act STAT1c 118
OCC1(Cc2cccc(Cl)c2)CCCN(Cc2sc(N3CCCC3)nc2Cl)C1 (centres undefined)	none
c1csc(C2=NNC(=NC3CCCCC3)SC2)c1	APP 5'UTR act 137.0, STAT1 act 155.1 | STAT1 activ conf 167.6 | NFkB act inactive | STAT3 act STAT1c inactive
CCOC(=O)CSc1nc2ccc(C)cc2cc1C#N	STAT1 act 157, NF-kB neuron act 4.3 (no result: APP 5'UTR act, APP transl inh) | STAT1 activ conf 221 | NFkB act 142 | STAT3 act STAT1c inactive
Cc1cc(NC(=O)CN2CCN(C)CC2)no1	none
O=C(NC1=NCCS1)c1sc2cc(F)ccc2c1Cl	STAT1 act 171.9, NF-kB neuron act 4.81 | STAT1 activ conf 208.6 | NFkB act inactive | STAT3 act STAT1c 149.9
C/C(CC(=O)Nc1cccnc1)=N\NC(=O)c1ccc([N+](=O)[O-])c(Cl)c1	none
Nc1nc(-c2cccnc2)nc2sc3c(c12)CCCC3	STAT1 act 159.2, NF-kB neuron act 5.61 | STAT1 activ conf 212.9 | NFkB act 146.2 | STAT3 act STAT1c 116.4
COC(=O)Cc1ccc2sc(-c3ccccc3)nc2c1	APP 5'UTR act 172.8, STAT1 act 156.7, NF-kB neuron act 9.21 | STAT1 activ conf 182.6 | NFkB act inactive | STAT3 act STAT1c inactive
Nc1ccc2oc(-c3ccccc3Cl)nc2c1	STAT1 act 151.4 | STAT1 activ conf 202.8 | NFkB act inactive | STAT3 act STAT1c inactive
CCOC(=O)c1c(C)[nH]c(C(=O)CSc2ccccc2)c1C	APP 5'UTR act 160.3, STAT1 act 153.7, NF-kB neuron act 3.64 | STAT1 activ conf 233.7 | NFkB act inactive | STAT3 act STAT1c inactive
Cc1c(Nc2cc(Cl)c3nonc3c2[N+](=O)[O-])c(=O)n(-c2ccccc2)n1C	STAT1 act 376.0, APP transl inh 95.3 | STAT1 activ conf 159.3 | NFkB act inactive | STAT3 act STAT1c inactive
COc1ccc(-c2cc(C(=O)Nc3cccc(S(=O)(=O)NCc4ccco4)c3)c3ccccc3n2)cc1OC	none
COc1cc2c(cc1NC(=O)c1cc(-c3cccnc3)nc3ccc(C)cc13)oc1ccccc12	none
CCOC(=O)CSc1nc2cc(OC)ccc2cc1C#N	APP 5'UTR act 173, STAT1 act 168, NF-kB neuron act 8.1 | STAT1 activ conf 259 | NFkB act 145 | STAT3 act STAT1c 112
C(=C\c1ccccc1)/C=N/Nc1nc2ccccc2s1	APP 5'UTR act 179.0, STAT1 act 158.4 | STAT1 activ conf 238.2 | NFkB act 141.5 | STAT3 act STAT1c 129.3
Nc1ccn(Cc2cccc(Cl)c2)n1	none
CC(=O)Nc1ccc(N=Nc2ccc(O)cc2)cc1	STAT1 act 152.2, NF-kB neuron act 9.15 | STAT1 activ conf 154.8 | NFkB act inactive | STAT3 act STAT1c 110.7
CCn1c(O)c(/C=C2\C=Nc3ccccc32)sc1=O	APP 5'UTR act 154.2, STAT1 act 178.5 | STAT1 activ conf 174.6 | NFkB act 140.0 | STAT3 act STAT1c 126.3
CN1CCN(C(=O)CCC(=O)O)CC1	none (no result: APP 5'UTR act, STAT1 act, APP transl inh, NF-kB neuron act, Hsp70 act)
O=[N+]([O-])c1cc(Oc2cccnc2)cc([N+](=O)[O-])c1	none
C/C(N)=C(/C#N)C(=O)COC(=O)c1cc(C)n(-c2ccc(F)cc2)c1C	STAT1 act 154 | STAT1 activ conf 173 | NFkB act inactive | STAT3 act STAT1c 153
c1ccc(-c2cn3nc(-c4ccccc4)cnc3n2)cc1	APP 5'UTR act 172, STAT1 act 155, NF-kB neuron act 4.1 | STAT1 activ conf 212 | NFkB act inactive | STAT3 act STAT1c inactive
Cc1cc(CN(C)C(=O)CCc2nnc(Cc3cccc(C(F)(F)F)c3)o2)on1	none
Nc1ccccc1Nc1cc(-c2ccccc2)[nH]n1	STAT1 act 225.3, NF-kB neuron act 4.68 | STAT1 activ conf 179.4 | NFkB act inactive | STAT3 act STAT1c inactive
O=c1/c(=C/c2ccc([N+](=O)[O-])cc2)sc2n1CCCN=2	STAT1 act 157 | STAT1 activ conf 183 | NFkB act 135 | STAT3 act STAT1c inactive
CCn1c(O)c(/C=C2\C=Nc3ccccc32)sc1=Nc1ccc(C)cc1	none
Cc1oc(-c2ccc(-c3ccccc3)cc2)nc1CN1CCN(CC(=O)N(C)C)CC1	STAT1 act 154.9 | STAT1 activ conf 191.2 | NFkB act inactive | STAT3 act STAT1c 128.2
CCC(C)n1c(SCC(=O)Nc2cc(C)on2)nc2ccccc2c1=O (centres undefined)	none
c1ccc(Nc2ncnc3sc4c(c23)CCC4)cc1	none
O=[N+]([O-])c1ccccc1OCCCn1cnc2ccccc21	STAT1 act 168.6, NF-kB neuron act 4.13 | STAT1 activ conf 188.4 | NFkB act inactive | STAT3 act STAT1c inactive
